About 79,000 compounds went through this panel and 15% of them were active in at least one assay; those are over-represented in the sample as a whole. Calls of active or inactive are those of the source. Cut-off read from the data, not from the text of the source: active = growth inhibition above about 70%; inactive = the rest. Where a SMILES comes first, the peptide text is derived from it. The star is where a group is joined. OtBu = CC(C)(C)O*
Key:
[1] = NCI Yeast Anticancer Drug Screen. Data for the rad50 strain (AID 155);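 note: 0% = growth of vehicle-only cultures of the same strain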; conditions: S. cerevisiae rad50 strain growth inhibition; at 50.0 µM; hits give high values
Method in brief: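 Vehicle-treated cultures provide the reference for the growth inhibition reported for compound-exposed, repair-deficient yeast.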

[2] = NCI Yeast Anticancer Drug Screen. Data for the mec2-1 strain (AID 157); conditions: S. cerevisiae mec2-1 strain, at 50.0 µM, hits give high values
Method in brief: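 Test agents were screened against the mec2-1 yeast strain, with defined DNA repair or cell cycle alteration. Growth was scored as inhibition against vehicle-only controls.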

[3] = NCI Yeast Anticancer Drug Screen. Data for the sgs1 mgt1 strain (AID 161);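 note: 0% = growth of cultures given vehicle only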; conditions: S. cerevisiae sgs1 mgt1 strain, at 50.0 µM, hits give high values
Method in brief: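 Mutant yeast exposed to compound; growth scored against vehicle-only wells.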

[4] = NCI Yeast Anticancer Drug Screen. Data for the cln2 rad14 strain (AID 165);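 note: 0% = growth equal to vehicle treated cultures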; conditions: S. cerevisiae cln2 rad14 strain, at 50.0 µM, hits give high values
Method in brief: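 Growth of compound-exposed yeast (cln2 rad14 genotype) measured and expressed as inhibition relative to vehicle.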

[5] = NCI Yeast Anticancer Drug Screen. Data for the bub3 strain (AID 167); conditions: S. cerevisiae bub3 mutant strain, at 50.0 µM, hits give high values
Method in brief: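 Mutant yeast screening strain plus compound; vehicle-treated cultures serve as the 0% inhibition reference.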

[6] = NCI Yeast Anticancer Drug Screen. Data for the mlh1 rad18 strain (AID 175); conditions: S. cerevisiae mlh1 rad18 strain growth inhibition; at 50.0 µM; hits give high values
Method in brief: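 In this whole-cell yeast screen, a strain with altered DNA damage repair is challenged with compound, and its growth is measured against matched vehicle-treated controls.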

Measured: growth inhibition

O=C1NCC2(CCN(CC3COc4ccccc4O3)CC2)N1c1ccccc1 (stereo unspecified)
inactive: [1] -23.3% | [2] -18.2% | [3] -21% | [4] -2.95% | [5] -3.2% | [6] -34.5%

CC(=O)O/C(=C\C(=O)[C@H]1CC[C@H]2[C@@H]3CC[C@@H]4C[C@H](OC(C)=O)CC[C@]4(C)[C@H]3C(=O)C[C@]12C)C(F)(F)F
inactive: [1] -16.1% | [2] 23.6% | [3] 5.25% | [4] 18.8% | [5] 8.85% | [6] -13.6%

O=C(O)CCC1CCc2cccc(OCC(=O)O)c2C1=O (stereo unspecified)
inactive: [1] 2% | [2] -4.3% | [3] -16.2% | [4] 23.5% | [5] -4.4% | [6] -11.7%

CC(=O)Oc1c(C)cc(C(=O)CO)cc1C
inactive: [1] 34.7% | [2] 15.4% | [3] 27.7% | [4] 6.75% | [5] 14.4% | [6] 31.8%

C[Si](C)(OCCS(=O)(=O)O)C1S(=O)(=O)OCCOS1(=O)=O
inactive: [1] -18.7% | [2] -21.4% | [3] -12.9% | [4] 8.6% | [5] -16.8% | [6] -18.4%

CC(C)C(NC(=O)C1CCCN1)P(=O)(O)O (stereo unspecified)
inactive: [1] 10.1% | [2] 1.7% | [3] 4.55% | [4] -10.8% | [5] 5% | [6] 5.9%

CCN(CC)CCOCC(=O)Nc1ccccc1C
inactive: [1] -17.3% | [2] 4.8% | [3] 4.95% | [4] -37.5% | [5] 22.8% | [6] 26.6%

Cc1ccc(C(=O)Nc2ccc([N+](=O)[O-])cc2)cc1
inactive: [1] 4.2% | [2] -6.75% | [3] -0.35% | [4] -2.75% | [5] -5.35% | [6] -2.95%

O=S(=O)(O)c1cc(O)c(N=NC2S(=O)(=O)OCCOS2(=O)=O)c2ccccc12
inactive: [1] 7.45% | [2] 2.7% | [3] 31.2% | [4] -9.2% | [5] 16.8% | [6] -4.05%

CCC(C)C(CC)C(=O)N(C)C(=O)N(C)C(C)=O (stereo unspecified)
inactive: [1] -19.2% | [2] 33.3% | [3] 4.5% | [4] -33.5% | [5] 13.7% | [6] 12.5%

NNS(=O)(=O)c1ccc(/C=C2\NC(=O)NC2=O)cc1
inactive: [1] -4.45% | [2] 1.5% | [3] -17.2% | [4] 13.2% | [5] -26.4% | [6] 23.9%

c1ccc2c(c1)CCc1cc3cc4c(nc3nc1-2)-c1ccccc1CC4
inactive: [1] -14.4% | [2] -15.8% | [3] -14.1% | [4] -9.4% | [5] -1.75% | [6] -15.2%

O=C(O)/C=C(\CC(=O)O)C(=O)O
inactive: [1] 12.8% | [2] 11.9% | [3] -21.9% | [4] 8.15% | [5] -21.1% | [6] 1.15%

Nc1ccc(C(=O)NN2C(=O)C(Cl)C2c2cccc(O)c2)cc1 (stereo unspecified)
inactive: [1] -4.45% | [2] -41.7% | [3] -35.1% | [4] -14.2% | [5] 4.3% | [6] -6.55%

CC(=O)CC(=O)NCc1ccc2c(c1)OCO2
inactive: [1] -17.4% | [2] -9.2% | [3] -16.3% | [4] 3.75% | [5] -15.1% | [6] -11.8%

CC(C)CC(NC(=O)C1CCCN1)C(=O)NC(CC(C)C)C(=O)OC(C)(C)C (stereo not drawn) (H-Pro-Leu-Leu-OtBu; configuration not given here)
inactive: [1] 30.2% | [2] 26.6% | [3] 29.1% | [4] 19% | [5] -4.15% | [6] 30.9%

CC(=O)OC1CC(c2ccccc2)=NO1 (stereo unspecified)
inactive: [1] -12.8% | [2] -21.5% | [3] -8.6% | [4] -21.9% | [5] -10.8% | [6] -12.4%

CCOC(=O)/C=C/n1c2ccccc2c(=O)c2cc(OC)ccc21
inactive: [1] -3.25% | [2] -13.6% | [3] -18.8% | [4] 3.6% | [5] -8.95% | [6] -2.4%

CCNc1nc(C)nc2c1cnn2-c1ccc(C)cc1
inactive: [1] 6.25% | [2] -3.4% | [3] 25.3% | [4] -27.5% | [5] -21.8% | [6] 7.25%

Cc1ccc([N+](=O)[O-])cc1NC(=O)Cc1ccccc1
inactive: [1] 4.05% | [2] 29.8% | [3] 1.45% | [4] -8% | [5] 18.3% | [6] 17.6%

O=C(/C=C\c1ccccc1)c1ccc(-c2cccc(-c3ccccc3)c2)cc1
inactive: [1] -8.55% | [2] 7.95% | [3] 7.5% | [4] -17.4% | [5] -3.15% | [6] -11.1%

COc1ccc(OC2OC(CO)C(OCc3ccccc3)C(OCc3ccccc3)C2OCc2ccccc2)cc1 (stereo unspecified)
inactive: [1] 5.6% | [2] -11.7% | [3] -11.7% | [4] 2.4% | [5] -33.6% | [6] -42.8%

O=C(Cc1ccccc1CC(=O)Oc1ccccc1)Oc1ccccc1
inactive: [1] 9.1% | [2] -3.9% | [3] 10.8% | [4] 5.2% | [5] 18.9% | [6] 5.75%

CC(CN(C)C)C(/C=C/c1ccccc1)=N\Nc1ccccc1 (stereo unspecified)
inactive: [1] -5.7% | [2] 23.4% | [3] 7.85% | [4] -6.3% | [5] -2.1% | [6] 3.25%

NC(=O)C(=CNC(=S)Nc1ccc(S(=O)(=O)Nc2ccccn2)cc1)C(N)=O
inactive: [1] -31.8% | [2] -8.3% | [3] 22.3% | [4] -4.1% | [5] 11.3% | [6] -26.8%

CC1=C[C@H](C[C@]2(C)c3c(c4c(C)cccc4oc3=O)O[C@@H]2C)OC1=O
inactive: [1] 1% | [2] 24.4% | [3] 11.3% | [4] 17.2% | [5] -3.2% | [6] 33.2%

O=[N+]([O-])c1ccc(CCCc2ccc([N+](=O)[O-])cc2)cc1
inactive: [1] 39.6% | [2] 7.35% | [3] 58.9% | [4] -41.2% | [5] 11.6% | [6] 15.1%

COc1ccc(C(Cl)=C(c2ccc(OCCN(C)C)cc2)c2ccc(OCCN(C)C)cc2)cc1
inactive: [1] 29.7% | [2] 15.6% | [3] 40.1% | [4] 28.8% | [5] 28.4% | [6] 20.1%

O=C(Nc1ccc(Cl)c(Cl)c1)C(=O)C(C(=O)c1ccccc1-c1ccccc1)C1OC(=O)c2ccccc21 (stereo unspecified)
inactive: [1] 20.2% | [2] -0.45% | [3] 5.85% | [4] -50.5% | [5] 4.85% | [6] -8.9%

CN1CCN(Cc2oc(CO)cc(=O)c2O)CC1
inactive: [1] -3.8% | [2] -22.9% | [3] 5.2% | [4] 12.2% | [5] 16.8% | [6] -7.65%

COc1cc(/C=C2\CCC(CN(C)C)C2=O)ccc1OC(=O)c1ccccc1 (stereo unspecified)
active: [1] 86.6% | [2] 91.1% | [3] 86% | [4] 89.1% | [5] 85.2% | [6] 89.7%

CN(C)N1C(=C(C#N)C#N)C(c2ccccc2)CC1C#N (stereo unspecified)
inactive: [1] 9.55% | [2] 12.9% | [3] -22.8% | [4] 13.2% | [5] -25.8% | [6] -41.5%

CCc1ccc2c(OC(C)=O)c3ccccc3c(OC(C)=O)c2c1
active: [6] 74.6%
inactive: [1] 36.4% | [2] 41.3% | [3] 33.4% | [4] 18.2% | [5] 46%

NC(CC(=O)O)C(=O)OCc1cccc(N=Nc2ccccc2)c1 (stereo unspecified)
inactive: [1] 7.8% | [2] -8.35% | [3] -7.2% | [4] -3.2% | [5] -2.4% | [6] 4.3%

O=C1CC(O)C2C(=O)c3c(c(Cl)c4ccccc4c3O)C(=O)C2C1 (stereo unspecified)
inactive: [1] 12.1% | [2] 12.4% | [3] 10.2% | [4] 4.75% | [5] 3.85% | [6] 20.3%

COc1ccc(O)c2c(=O)ccccc12
inactive: [1] 8.5% | [2] 7.15% | [3] -3% | [4] -13.8% | [5] 5.4% | [6] 5.55%

O=C1COC(=O)/C1=C/c1ccccc1
inactive: [1] -0.4% | [2] -7.85% | [3] -4.75% | [4] 2.3% | [5] -15.8% | [6] -1.05%

CC1=C[P+](c2ccccc2)(c2ccccc2)c2ccccc2O1
inactive: [1] 58% | [2] 57.6% | [3] 66.8% | [4] 34.6% | [6] 63.1%
active: [5] 72.3%

CCOC(=O)c1oc2c(OC)ccc3c2c1CCC3
inactive: [1] 7.7% | [2] 4% | [3] 1.8% | [4] -9.4% | [5] -6.25% | [6] 30.8%

COc1nc(NC2OC(CO)C(O)C(O)C2O)c(/C=N/O)c(=O)n1C (stereo unspecified)
inactive: [1] 4.55% | [2] 2.25% | [3] -6.35% | [4] 6.8% | [5] 7.85% | [6] 4.45%

Cc1cc2ccccc2n1C
inactive: [1] 4.05% | [2] 5.45% | [3] 39.5% | [4] 10.1% | [5] 31.9% | [6] 18.2%
